Results from PubChem BioAssay AID1159580 (chemical genetic matrix, 2015).
Hit rate of the full screen: of about 5,500 compounds, about 2,000 (36%) were called active. Inconclusive results (about 18%) are left out. Rule as the data show it: active = normalized growth mostly below about 0.91 (no sharp cut-off); inconclusive = no clear call, values can overlap the other calls; inactive = mostly above about 0.92. This is one part of the list.

Test: chemical genetic growth profiling, strain panel (AID 1159580);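 also: tested at 20 µM; growth read once vehicle control cultures reached saturation at 30 °C; 1 = growth at the plate median or of vehicle wells; lower values mean less growth of the strain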
Conditions: growth OD

Measured: normalized growth

COc1cc(S(C)=O)ccc1-c1nc2ncccc2[nH]1 (centres undefined)
inactive: S. cerevisiae deletion strains, locus YJR043C, strain POL32, stronger effect = lower value 1 | S. cerevisiae deletion strains, locus YJR075W, strain HOC1, stronger effect = lower value 0.983 | S. cerevisiae deletion strains, locus YKL009W, strain mrt4, stronger effect = lower value 1 | S. cerevisiae deletion strains, locus YKL068W, stronger effect = lower value 0.991 | S. cerevisiae deletion strains, locus YKL085W, strain MDH1 (second series), stronger effect = lower value 1 | S. cerevisiae deletion strains, locus YKL085W, strain MDH1, stronger effect = lower value 1 | S. cerevisiae deletion strains, locus YKL160W, strain elf1, stronger effect = lower value 0.947 | S. cerevisiae deletion strains, locus YKL190W, strain CNB1, stronger effect = lower value 0.991 | S. cerevisiae deletion strains, locus YKR001C, strain vps1, stronger effect = lower value 0.986 | S. cerevisiae deletion strains, locus YKR026C, strain gcn3, stronger effect = lower value 0.98 | S. cerevisiae deletion strains, locus YKR091W, strain srl3, stronger effect = lower value 0.959 | S. cerevisiae deletion strains, locus YLL001W, strain dnm1, stronger effect = lower value 0.919 | S. cerevisiae deletion strains, locus YLL026W, stronger effect = lower value 0.962 | S. cerevisiae deletion strains, locus YLL041C, strain sdh2, stronger effect = lower value 0.97 | S. cerevisiae deletion strains, locus YLR027C, strain aat2, stronger effect = lower value 0.98 | S. cerevisiae deletion strains, locus YLR039C, strain RIC1, stronger effect = lower value 1.03 | S. cerevisiae deletion strains, locus YLR058C, strain SHM2, stronger effect = lower value 0.993 | S. cerevisiae deletion strains, locus YLR102C, strain apc9, stronger effect = lower value 0.999 | S. cerevisiae deletion strains, locus YLR221C, strain rsa3, stronger effect = lower value 1.01 | S. cerevisiae deletion strains, locus YLR258W, strain gsy2, stronger effect = lower value 0.93 | S. cerevisiae deletion strains, locus YLR262C, strain YPT6 (second series), stronger effect = lower value 0.987 | S. cerevisiae deletion strains, locus YLR262C, strain YPT6, stronger effect = lower value 0.994 | S. cerevisiae deletion strains, locus YLR268W, strain sec22, stronger effect = lower value 0.999 | S. cerevisiae deletion strains, locus YLR320W, strain mms22, stronger effect = lower value 0.995 | S. cerevisiae deletion strains, locus YLR330W, strain CHS5, stronger effect = lower value 0.988 | S. cerevisiae deletion strains, locus YLR342W, strain FKS1 (second series), stronger effect = lower value 1 | S. cerevisiae deletion strains, locus YLR342W, strain FKS1, stronger effect = lower value 0.969 | S. cerevisiae deletion strains, locus YLR357W, strain rsc2, stronger effect = lower value 0.915 | S. cerevisiae deletion strains, locus YLR370C, strain arc18, stronger effect = lower value 0.974 | S. cerevisiae deletion strains, locus YLR371W, strain rom2, stronger effect = lower value 0.991 | S. cerevisiae deletion strains, locus YLR384C, strain iki3, stronger effect = lower value 0.961 | S. cerevisiae deletion strains, locus YLR418C, strain cdc73, stronger effect = lower value 1.04 | S. cerevisiae deletion strains, locus YML016C, strain PPZ1, stronger effect = lower value 1 | S. cerevisiae deletion strains, locus YML032C, strain rad52, stronger effect = lower value 0.989 | S. cerevisiae deletion strains, locus YML120C, strain ndi1, stronger effect = lower value 0.971 | S. cerevisiae deletion strains, locus YML124C, strain tub3, stronger effect = lower value 0.993 | S. cerevisiae deletion strains, locus YMR058W, strain fet3, stronger effect = lower value 0.982 | S. cerevisiae deletion strains, locus YMR078C, strain ctf18, stronger effect = lower value 0.989 | S. cerevisiae deletion strains, locus YMR125W, strain sto1, stronger effect = lower value 0.927 | S. cerevisiae deletion strains, locus YMR129W, stronger effect = lower value 0.979 | S. cerevisiae deletion strains, locus YMR205C, strain PFK2, stronger effect = lower value 0.93 | S. cerevisiae deletion strains, locus YMR223W, strain ubp8, stronger effect = lower value 0.998 | S. cerevisiae deletion strains, locus YMR231W, strain pep5, stronger effect = lower value 0.99 | S. cerevisiae deletion strains, locus YMR263W, strain SAP30, stronger effect = lower value 0.975 | S. cerevisiae deletion strains, locus YMR307W, strain GAS1, stronger effect = lower value 1.03 | S. cerevisiae deletion strains, locus YNL067W, strain RPL9B, stronger effect = lower value 1.01 | S. cerevisiae deletion strains, locus YNL071W, strain lat1, stronger effect = lower value 0.97 | S. cerevisiae deletion strains, locus YNL128W, strain TEP1, stronger effect = lower value 0.997 | S. cerevisiae deletion strains, locus YNL153C, strain GIM3, stronger effect = lower value 0.999 | S. cerevisiae deletion strains, locus YNL209W, strain ssb2, stronger effect = lower value 0.98 | S. cerevisiae deletion strains, locus YNL233W, strain BNI4, stronger effect = lower value 0.995 | S. cerevisiae deletion strains, locus YNL248C, strain rpa49, stronger effect = lower value 0.967 | S. cerevisiae deletion strains, locus YNL250W, strain rad50, stronger effect = lower value 0.991 | S. cerevisiae deletion strains, locus YNL271C, strain bni1, stronger effect = lower value 0.997 | S. cerevisiae deletion strains, locus YNL298W, strain CLA4, stronger effect = lower value 0.971 | S. cerevisiae deletion strains, locus YNL307C, strain MCK1, stronger effect = lower value 1 | S. cerevisiae deletion strains, locus YNL322C, strain KRE1 (second series), stronger effect = lower value 0.938 | S. cerevisiae deletion strains, locus YNL322C, strain KRE1, stronger effect = lower value 0.998 | S. cerevisiae deletion strains, locus YNR049C, strain mso1, stronger effect = lower value 0.966 | S. cerevisiae deletion strains, locus YNR052C, strain pop2, stronger effect = lower value 0.976 | S. cerevisiae deletion strains, locus YOL006C, strain TOP1, stronger effect = lower value 1.04 | S. cerevisiae deletion strains, locus YOL012C, strain htz1 1.02 | S. cerevisiae deletion strains, locus YOL147C, strain pex11, stronger effect = lower value 0.982 | S. cerevisiae deletion strains, locus YOR001W, strain rrp6, stronger effect = lower value 1.01 | S. cerevisiae deletion strains, locus YOR061W, strain CKA2, stronger effect = lower value 1.01 | S. cerevisiae deletion strains, locus YOR069W, strain VPS5, stronger effect = lower value 1 | S. cerevisiae deletion strains, locus YOR070C, strain gyp1, stronger effect = lower value 0.993 | S. cerevisiae deletion strains, locus YOR080W, strain dia2, stronger effect = lower value 0.982 | S. cerevisiae deletion strains, locus YOR083W, strain WHI5, stronger effect = lower value 0.936 | S. cerevisiae deletion strains, locus YOR106W, strain vam3, stronger effect = lower value 0.91 | S. cerevisiae deletion strains, locus YOR136W, strain idh2, stronger effect = lower value 0.986 | S. cerevisiae deletion strains, locus YOR144C, strain elg1, stronger effect = lower value 0.99 | S. cerevisiae deletion strains, locus YOR184W, strain ser1, stronger effect = lower value 0.998 | S. cerevisiae deletion strains, locus YOR265W, strain rbl2, stronger effect = lower value 0.967 | S. cerevisiae deletion strains, locus YOR270C, strain vph1, stronger effect = lower value 0.974 | S. cerevisiae deletion strains, locus YOR290C, strain snf2, stronger effect = lower value 0.951 | S. cerevisiae deletion strains, locus YOR316C, strain cot1, stronger effect = lower value 0.991 | S. cerevisiae deletion strains, locus YPL051W, strain arl3, stronger effect = lower value 0.943 | S. cerevisiae deletion strains, locus YPL055C, strain LGE1, stronger effect = lower value 0.925 | S. cerevisiae deletion strains, locus YPL078C, strain atp4, stronger effect = lower value 0.94 | S. cerevisiae deletion strains, locus YPL106C, strain sse1, stronger effect = lower value 0.947 | S. cerevisiae deletion strains, locus YPL240C, strain hsp82, stronger effect = lower value 0.985 | S. cerevisiae deletion strains, locus YPL241C, strain CIN2, stronger effect = lower value 0.992 | S. cerevisiae deletion strains, locus YPR119W, strain clb2, stronger effect = lower value 0.988 | S. cerevisiae deletion strains, locus YPR141C, strain kar3, stronger effect = lower value 0.999 | S. cerevisiae deletion strains, locus YPR163C, strain tif3, stronger effect = lower value 0.982 | S. cerevisiae deletion strains, locus YPR167C, strain met16, stronger effect = lower value 0.999 | S. cerevisiae deletion strains, strain wtn01, stronger effect = lower value 0.975 | S. cerevisiae strains, strain wild type, stronger effect = lower value 1
